# Test results published in ChEMBL document CHEMBL3433997, “St. Jude Leishmania screening dataset” (2016).
# Biological target: Glucose transporter (Leishmania mexicana) (UniProt O61059)
# Experiment: ST_JUDE_LEISH: Cytotoxicity at 2uM final concentration against transgenic Leishmania Mexicana promastigotes LmGT2 that are glucose transport deficient and complemented with the L. Mexicana glucose transporter 2. Activity is measured by DNA content using SYBR green in vitro
# Format: functional
row,Structure (SMILES),inhibition [%]
1,CCCNC(=O)c1cncc(-c2ccc(CNC3Cc4ccccc4C3)cc2)c1,-1.1
2,CS(=O)(=O)c1ccc(-c2cncc(Cl)n2)cc1,10.2
3,COCCNCc1cccc(-c2ccc3nccc(Nc4cc(O)ccc4C)c3c2)c1,4.38
4,COc1cc2ccccc2c(OC)c1CCNCCCCNCCc1c(OC)cc2ccccc2c1OC,14.6
5,O=C(Nc1ccccc1Cc1ccccc1)c1ccccc1[N+](=O)[O-],-2.02
6,COc1cc(NC(=O)N2CCOC(CCN3CCC(c4ccccc4)CC3)(c3ccc(Cl)c(Cl)c3)C2)cc(OC)c1 (stereo not given),-1.37
7,Oc1ccccc1N1CCN(c2ccc(-c3nc4ccccc4[nH]3)cn2)CC1,0.57
8,CN(C)C(=O)c1ccc(CN(Cc2ccc3c(c2)OCCO3)Cc2ccc3c(c2)OCO3)cc1,3.97
9,COc1ccc(CNCc2ccc(-c3cccc(-c4nc5cc(C(F)(F)F)ccc5[nH]4)c3)cc2)cc1,-2.33
10,O=C(Nc1ccc(-c2nc3ccccc3[nH]2)cc1)C1CCN(Cc2ccc(F)cc2)CC1,30.5
11,CC(C)c1ncc(-c2ccncc2)c(C2CCC(CNC(=O)c3cccnc3)CC2)n1 (stereo not given),1.81
12,Cc1nc2ccc(NC(=O)c3cc(S(=O)(=O)N(C)C)ccc3Cl)cc2s1,10.1
13,CC(C)CC(C)NC(=O)C1Cc2c([nH]c3ccc(F)cc23)C2(CCN(Cc3ccccc3)CC2)N1 (stereo not given),7.75
14,COc1c(C2CCN(CCCCNC(=O)c3cc(-c4ccc(Cl)cc4)oc3C)CC2)ccc2c1CCCC2,5.26
15,N#Cc1ccc2c(c1)CCN(CCC1CCC(NC(=O)Nc3cnc4ccccc4c3)CC1)C2 (stereo not given),2.03
16,CC(C)CNCc1ccc(-c2cccc(CN(CCN(C)C)C(=O)CCC3CCCC3)c2)cc1,11.2
17,COc1ccc(Br)cc1C1Nc2ccc3ccccc3c2C2=C1C(=O)CC(c1ccccc1)C2 (stereo not given),3.67
18,COc1ccc(/C=C/C(=O)NCCCCCN2CCC(c3c[nH]c4ccccc34)CC2)cc1O,7.57
19,CC(Cc1ccc(CN(CC(N)=O)Cc2ccc(CC(C)NCCc3cccc(Cl)c3)cc2)cc1)NCCc1cccc(Cl)c1 (stereo not given),7.2
20,CC(C)(C)c1ccc(NC(=O)c2ccc(CN3CCCN(Cc4cccc(O)c4)CC3)cc2)cc1,2.02
21,COc1ccc(C2=[N+]([O-])c3ccccc3C2=O)cc1,-0.74
22,COc1ccc2nccc([C@@H](O)CN3CCC(NCCOc4ccc(F)cc4[N+](=O)[O-])CC3)c2c1,1.61
23,CCOc1ccc(-c2nonc2NC(=O)c2ccccc2OC)cc1OCC,0.46
24,CC(=O)Nc1ccc(C(=O)Nc2cccc(-c3cccc(-c4nc5cc(C(F)(F)F)ccc5[nH]4)c3)c2)cn1,-1.64
25,CC(=O)Nc1ccc(C2NC(=O)NC(c3ccccc3)=C2c2nc3ccccc3s2)cc1 (stereo not given),2.69
